In PubChem BioAssay AID819 (Columbia University Molecular Screening Center, 2007):
Out of some 94,000 compounds screened, about 280 (0.3%) were called active.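 Rule for the calls: active = activation above 40%, about the mean plus 3 SD, also judged a hit on visual image review; inconclusive = activation above 40% but not a hit on visual review; inactive = activation not above 40% and no visual hit.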 Shown is part of a subset that was picked to be rich in actives.

Assay: enhancers of NFkB p65 translocation in HUVEC – imaging, IL-1B stimulus, high-content imaging, primary screen (AID 819);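 note: percent activation is computed from the nuclear over cytoplasmic p65 intensity ratio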
Settings: HUVEC IL-1B NFkB p65 nuclear translocation imaging; at 2 µM; active compounds read high

Structure (SMILES) | activation
COc1cc(NS(=O)(=O)c2ccc(N=Cc3c(C)[nH]n(-c4ccccc4)c3=O)cc2)nc(OC)n1 | -2.69% (inactive)
COc1ccc(CC(=O)c2ccc(O)cc2O)cc1OC | 3.51% (inactive)
O=C(/C=C/Nc1ccccc1OC(F)(F)F)C(F)(F)F | 10.9% (inactive)
Cc1cccc(-n2ncc(C#N)c2-n2cccc2)c1 | -2.16% (inactive)
CCOc1cc(/C=C2/N=C(c3ccc(C(C)(C)C)cc3)OC2=O)cc(Cl)c1OS(C)(=O)=O | 15.4% (inactive)
Cc1ccc(NC(=S)N/N=C2/CCCc3c(C)cc(C)cc32)cc1 | 10.5% (inactive)
COc1ccc(NC(=O)Cn2c(-c3ccc(OC)cc3)cn(-c3ccc(C)cc3)c2=O)cc1 | 5.6% (inactive)
CC(C)c1cc(C(N)=O)c(NC(=O)c2cccc(COc3ccc(Br)cc3)c2)s1 | 2.73% (inactive)
O=C(Cc1ccccc1)Nc1c(C(=O)N2CCCCCC2)cnn1-c1ccccc1 | -2.59% (inactive)
CCOc1ccc(C(CCc2ccccc2)NC(=O)c2ccc(OC)c(OC)c2)cc1OCC (configuration not stated) | -8.44% (inactive)
COc1cnc(SCc2ccc(Cl)c(Cl)c2)nc1Cl | 20.1% (inactive)
COc1ccc(C(=O)Cc2cnn(-c3ccccc3)c2)c(O)c1 | 52.4% (active)
S=C(NCCC1=CCCCC1)Nc1ccccc1 | -10.4% (inactive)
N#Cc1cc([N+](=O)[O-])ccc1Oc1cccc(/C=N/NC(=O)c2ccc(Cl)cc2)c1 | 1.88% (inactive)
COC(=O)c1c(NC(=O)CSc2nncs2)sc2c1CCCCC2 | 144% (active)
COC(=O)CNC(=O)c1ccccc1[N+](=O)[O-] | 2.74% (inactive)
CCCC(=O)NC(Nc1ccccc1OC)C(Cl)(Cl)Cl (configuration not stated) | -10.4% (inactive)
CC(C)(CCl)C(=O)Nc1ccc(Sc2ccc(F)cc2)cc1 | -5.55% (inactive)
O=C(CN1C(=O)NC2(CCCC2)C1=O)Nc1ccc(F)c(F)c1F | 40.4% (active)

Structure (SMILES) | activation
CC(Oc1ccc(Cl)cc1Cl)C(=O)/C=C/N(C)C (configuration not stated) | 4.7% (inactive)
CCOC(=O)c1cnc(-c2ccccc2)nc1Oc1ccc(C)cc1 | -7.86% (inactive)
CCOC(=O)C1=C(CN2CCc3ccccc32)NC(=O)NC1c1cc(C)ccc1C (configuration not stated) | 3.45% (inactive)
Cc1cc(C(=O)OCC(=O)Nc2ccc(F)c(F)c2)c(C)o1 | -18.7% (inactive)
CC(=O)NS(=O)(=O)c1ccc(NC(=S)NC(=O)C(C)(C)C)cc1 | 4.05% (inactive)
CC(=O)c1ccc(OCCN2CCOCC2)cc1 | 29.4% (inactive)
Cc1ccnc(N2CCC(C(=O)NC3CCCCCC3)CC2)n1 | -7.5% (inactive)
CCC(C)n1c(-c2cc(OC)c(OC)c(OC)c2)nc2nc3ccccc3nc21 (configuration not stated) | 6.63% (inactive)
CC1CCC2(CC1)NC(=O)N(CC(=O)c1cccn1C)C2=O (configuration not stated) | -10.9% (inactive)
O=c1c(-c2ccc3c(c2)OCCO3)c(C(F)(F)F)oc2cc(O)cc(O)c12 | 9.87% (inactive)
CCn1c(Cc2cccs2)nnc1SCC(=O)c1ccc(C)cc1 | 8.94% (inactive)
Cc1ccc(CNC(=O)CCNC(=O)Cn2ccc3ccccc3c2=O)cc1 | -10.3% (inactive)
O=C(CN1CCN(S(=O)(=O)c2ccc3ccccc3c2)CC1)NC(=O)NC1CCCCC1 | -3.21% (inactive)
COc1cccc(/C=N/NC(=O)C(=O)N2CCCC2)c1 | -4.21% (inactive)
O=C(Cc1ncc(C(F)(F)F)cc1Cl)Nc1cccc(Br)c1 | 13.4% (inactive)
COc1ccc2c(c1OC)C(=O)OC2c1c(O)nc(SC)n(-c2ccccc2)c1=O (configuration not stated) | 1.27% (inactive)
O=C(/C=C/c1ccccc1)N/C(=C/c1ccccc1)C(=O)Nc1ccccc1O | -5.06% (inactive)
O=C1c2ccccc2C(=O)c2c1cccc2N1CCN(CCO)CC1 | 11.4% (inactive)
